Experimental findings from the OligoGym collection are described below.
Further: reference of the scale not given here.

This experiment has as its target FGF2. Kind of experiment: pooled miR-30 sensor sort-seq; sequence = guide strand. Conditions: shRNA.
Take TAGCTTTCTGCCCAGGTCCTGT: the sensor-assay potency score (higher = more potent) was -0.929.

Sequence TCCATCTTCCTTCATAGCCAGG showed a sensor-assay potency score (higher = more potent) of -1.98. For TAGCTTGATGTGAGGGTCGCTC the value was -0.132; for TTCTAAAATATACTTCTTCTTT, -0.418; for TTGATAGACACAACTCCTCTCT, 0.382. Consider TTGGAAGAAAAAGTATAGCTTT, for which the sensor-assay potency score (higher = more potent) was 0.162. On to TATACTTCTTCTTTCATGTGAA, for which the sensor-assay potency score (higher = more potent) came out at 0.715. The figure for TAGTTATTAGATTCCAATCGTT is -0.676; for TAGACACAACTCCTCTCTCTTC it is -0.65. The figure for TTAGAAGCCAGTAATCTTCCAT is 0.816; for TAACACATTTAGAAGCCAGTAA it is -0.0447.

Regarding TTCAGTGCCACATACCAACTGG, the sensor-assay potency score (higher = more potent) was -0.475.

Consider TTTGGATCCAAGTTTATACTGC, for which the sensor-assay potency score (higher = more potent) is -0.268. For TAGAAGCCAGTAATCTTCCATC the value was -0.587. For TAACGGTTAGCACACACTCCTT the value was -1.27; for AACGGTTAGCACACACTCCTTT, 0.1; for TTGCAGTACAGCCGCTTGGGGT, -1.34. For TTTGATAGACACAACTCCTCTC, the sensor-assay potency score (higher = more potent) came out at 0.744. For TGGTGTATTTCCTTGACCGGTA the value was -0.344.

Regarding TTTGCAGTACAGCCGCTTGGGG, the sensor-assay potency score (higher = more potent) was -0.977. The figure for TGAGGGTCGCTCTTCTCCCGGA is -0.455; for ATAGACACAACTCCTCTCTCTT it is -0.298; for TATTAGATTCCAATCGTTCAAA it is -0.684. The figure for AAAAAAGAAACACTCATCCGTA is 0.00256.
